High-throughput results: PubChem BioAssay, several laboratories
ARNT-TACC3 inh = disrupts binding between human ARNT and TACC3. Q9Y6A5. AlphaScreen His-ARNT PAS-B/GST-TACC3 binding, luminescence; TACC3 fragment carries E629A point mutation. inhibition, % at 9.99 µM. hit rate 0.66% among 390,000. AID 623870;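 active = mean inhibition of replicates at least 50% and at least half of replicates each reaching 50%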;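 note: 0% = complete ARNT plus TACC3 wells and 100% = ARNT alone without TACC3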
NRP1-CendR mod = modulators of CendR peptide binding to human neuropilin-1; inhibition, % at 25 µM; AID 602438; hit rate 0.85% among 360,000; O14786; FAM-RPARPAR peptide binding to NRP-1, fluorescence polarization;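 active = inhibition or corrected inhibition above about 18%, plus a signal ratio from 0.5 to 1.5, limit read from the data, passing the limit was not always enough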
ALR inh = inhibitors of human sulfhydryl oxidase ALR. P55789. purified ALR, DTT oxidation, H2O2 HRP-luminol luminescence. inhibition, % (concentration not given with the values). AID 485317. hit rate 3.8% among 290,000;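 active = mean replicate inhibition above about 79%, with every replicate also reaching it, limit read from the data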
Target sequence (P55789 whole entry, looked up): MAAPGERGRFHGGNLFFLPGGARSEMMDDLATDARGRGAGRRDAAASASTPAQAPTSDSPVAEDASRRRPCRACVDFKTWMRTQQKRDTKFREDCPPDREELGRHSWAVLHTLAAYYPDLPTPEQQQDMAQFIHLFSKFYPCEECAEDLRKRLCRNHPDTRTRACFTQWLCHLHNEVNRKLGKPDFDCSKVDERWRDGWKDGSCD
PglD DTNB = inhibitors of Campylobacter jejuni PglD acetyltransferase; purified PglD enzyme, DTNB colorimetric CoA detection; inhibition, % at 12.5 µM; hit rate 0.098% among 360,000; in the data active = inhibition above about 16%, passing the limit was not always enough
PDI inh = blocks human protein disulfide isomerase activity; AID 588391; PDI insulin aggregation turbidity, A650, 90 min; hit rate 0.052% among 350,000; P07237; inhibition, % at 10 µM;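 active = mean inhibition across replicates of 30% or more, whatever share of single replicates reach that level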
ERp5 block = inhibitors of human ERp5; Q15084; ERp5 insulin aggregation, absorbance 650 nm, 90 min; inhibition, % at 9.99 µM; hit rate 0.05% among 350,000; AID 651711;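 active = mean replicate inhibition above about 25%, with every replicate also reaching it, limit read from the data, passing the limit was not always enough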
Target sequence (Q15084 whole entry, looked up): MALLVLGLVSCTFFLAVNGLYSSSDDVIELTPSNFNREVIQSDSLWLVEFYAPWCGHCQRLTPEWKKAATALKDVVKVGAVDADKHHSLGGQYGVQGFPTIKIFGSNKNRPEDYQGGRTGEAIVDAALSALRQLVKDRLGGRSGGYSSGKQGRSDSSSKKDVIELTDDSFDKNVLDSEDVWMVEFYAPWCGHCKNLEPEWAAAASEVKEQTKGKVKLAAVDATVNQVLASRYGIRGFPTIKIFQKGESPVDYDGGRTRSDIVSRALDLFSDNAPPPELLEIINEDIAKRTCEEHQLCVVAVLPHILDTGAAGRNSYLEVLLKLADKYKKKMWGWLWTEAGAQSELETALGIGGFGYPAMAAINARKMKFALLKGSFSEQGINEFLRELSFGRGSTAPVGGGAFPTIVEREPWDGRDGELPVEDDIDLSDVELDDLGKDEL
An asterisk follows results filed as active; ? = inconclusive; . = no result shown; ! = not confirmed by another sample. Shown is part of a subset that was picked to be rich in hits.

SMILES | ARNT-TACC3 inh | NRP1-CendR mod | ALR inh | PglD DTNB | PDI inh | ERp5 block
CCN(CC)c1ccc(NC(=O)c2ccco2)cc1 | 10 | 10 | 3 | -4 | -9 | .
N#C[C@H]1[C@H](c2ccc(C#Cc3ccccc3F)cc2)[C@@H](CO)N1C(=O)C1CCOCC1 | 29 | . | . | 3 | . | 1
Cn1nc(C(C)(C)C)cc1N1C(=O)CCC1(C)C(=O)Nc1ccc2ccccc2c1 (stereo unspecified) | . | 24* | . | -3 | . | 12
C[C@H]1CN([C@@H](C)CO)C(=O)c2cc(C#CC3(O)CCCC3)cnc2O[C@H]1CN(C)C(=O)Cc1cccnc1 | . | . | . | 4 | . | 22
O=C(NC1CCCCC1)N1CC2(C1)[C@H](c1ccccc1)[C@H](CO)N2CC1CCCC1 | . | . | . | . | . | 5
O=C(COc1ccc(F)cc1)N/N=C/c1cccc2cccnc12 | 95* | 5 | -9 | -4 | 2 | 5
COC(=O)C(C)Sc1ncnc2c1c(-c1ccccc1)cn2-c1ccc(OC)cc1 (stereo unspecified) | 49* | -13 | -3 | 5 | -4 | .
COc1ccccc1-c1cn(CC[C@@H]2CC[C@H](NC(=O)c3cnccn3)[C@@H](CO)O2)nn1 | 6 | . | . | 5 | . | 3
O=C(CCn1cccn1)N1CCCC(Nc2ccc(F)c(F)c2)C1 (stereo unspecified) | . | 0 | . | 3 | -1 | -2
S=c1nc(-c2ccccc2)c(-c2ccccc2)n[nH]1 | 8 | 0 | 86* | 4 | 12 | 1
CCCCC1=CC2=CC(=O)C(C)(OC(=O)CC)C(=O)C2=CN1C(CO)CO (stereo unspecified) | -1 | 35* | -19 | 1 | 0 | -2
Oc1ccc(C2CNCCc3c2cc(O)c(O)c3Cl)cc1 (stereo unspecified) | 1 | -4 | 99*! | 0 | -3 | 2
COc1cc(CNC(C)(C)CO)cc(Br)c1OCc1ccc(Cl)cc1Cl | 7 | 6 | -22 | . | 4 | 6
CCC(=O)NCC(c1ccco1)N1CCN(c2ccc(OC)cc2)CC1 (stereo unspecified) | 3 | 19 | ? | . | 6 | -1
COc1cc(/C=N/NC(=O)C(C)n2nnc3ccccc32)ccc1O (stereo unspecified) | 9 | 0 | 97* | 2 | -8 | .
CC(C)NCC(O)Cn1c2c(c3ccccc31)CCc1c-2cnn1-c1ccccc1 (stereo unspecified) | 18 | 5 | 89* | 3 | -3 | .
O=C1CN(S(=O)(=O)Cc2ccccc2)C[C@H]2[C@@H](c3ccc(C#Cc4ccccc4)cc3)[C@H](CO)N12 | . | . | . | . | . | -3
NNc1nc2cc3c(cc2s1)OCCO3 | 10 | -18 | 99* | -6 | 4 | .
Cc1cccc2sc(NNC(=O)c3ccc(S(=O)(=O)N4CC(C)CC(C)C4)cc3)nc12 (stereo unspecified) | 49* | -9 | 0 | 2 | . | 3
CN(CCNC(=O)c1ccc(N2CCCC2=O)cc1)CCc1ccccc1 | 7 | -18 | -12 | . | 3 | .
Cn1c(=O)c2[nH]c(Nc3ccccc3)nc2n(C)c1=O | . | 1 | 89* | 4 | 22 | .
CC(C)NC(=O)Nc1ccc2c(c1)CC(=O)N([C@H](C)CO)C[C@@H](C)[C@H](CN(C)CC1CCCCC1)O2 | 9 | . | . | -3 | . | -1
CN(C)C(=O)c1cccc(-c2ccc3c(c2)[C@H]2[C@H](CCN2Cc2ccccc2F)[C@@H](CO)N3)c1 | 8 | . | . | -2 | . | .
COc1ccc(CN2C(=O)C3C4C=CC(C4)C3C2=O)cc1 (stereo unspecified) | -11 | 4 | 100* | . | -1 | 2
O=C(N[C@@H]1CC[C@H](CC(=O)N2CCOCC2)O[C@H]1CO)c1ccccn1 | 1 | . | . | 0 | . | 4
SMILES | ARNT-TACC3 inh | NRP1-CendR mod | ALR inh | PglD DTNB | PDI inh | ERp5 block
COc1ccc(C2c3[nH]c4ccccc4c3C[C@H]3C(=O)N(C)CC(=O)N23)cc1OC (stereo partly specified) | -3 | 7 | 98* | -4 | 2 | 0
COc1ccc(N/N=C(\C#N)C(=N)N2CCOCC2)cc1 | 4 | -10 | 99* | . | -3 | 2
CCN1CCN(c2ncc(C(=O)N3CCN(c4ccccc4OC)CC3)c3ccccc23)CC1 | . | 22* | . | -3 | 5 | .
Cc1ccccc1CN(c1ccc(C(=O)NCc2cccnc2)cc1)S(C)(=O)=O | -5 | -4 | 96* | -8 | 2 | -3
COc1ccc(/C=N/n2cncn2)cc1CSc1ccccn1 | -4 | -4 | 99* | . | -2 | .
COc1ccc(N2C(=O)CS(=O)C(c3ccccc3)C2=O)cc1 (stereo unspecified) | -1 | 14 | 98* | . | -9 | -2
CCOC(=O)c1ccc(NC(=O)N2CCOCC2)cc1 | 4 | -19 | -7 | . | 7 | -1
COc1cc(N)ccc1NC(=O)c1cccs1 | -1 | 6 | 99* | 1 | 1 | .
O=C(COC(=O)C1=COCCO1)Nc1ccccc1 | 0 | 3 | 3 | . | 2 | -3
CCOc1cnc(-c2ccc(Cl)cc2)o1 | -8 | -8 | -11 | . | 4 | .
CC(=O)N1CCC(c2c[nH]c3ccccc23)CC1 | -6 | 4 | 96* | -3 | 2 | -1
COC(=O)c1ccc(NC(=O)CSC2=NCCN2)cc1 | 25 | 2 | 99* | -2 | 4 | .
Cc1cc(CN(C)C(=O)CC2C(=O)NCCN2Cc2c(F)cccc2Cl)on1 (stereo unspecified) | -4 | 1 | -16 | 2 | 3 | -8
COc1cc(/C=C(\C#N)c2nnc(N3CCOCC3)n2-c2ccccc2)ccc1O | 25 | 2 | 99* | . | -15 | -3
COc1cccc(-c2ccc3c(c2)[C@H]2[C@H](CCN2C(=O)C2CCCC2)[C@@H](CO)N3)c1 | . | . | . | . | . | 0
C[C@@H]1CN([C@H](C)CO)C(=O)c2cccc(NC(=O)C3CCOCC3)c2O[C@H]1CN(C)Cc1ccc(Oc2ccccc2)cc1 | 18 | . | . | 1 | . | 1
COc1ccc(OC)c(CNc2nc3ccccc3n2CCN2CCCCC2)c1 | 6 | -12 | -2 | -2 | 0 | .
COC(=O)c1sc(-c2ccccc2)cc1NC(C)=O | 7 | 0 | 2 | . | 9 | 3
